Measured values taken from PubChem BioAssay (Tox21).
Results filed as inconclusive are left out. Activity calls are given as the source filed them. Unless noted, calls come from the whole dose curve; as a rule, active = well fitted curve in the direction sought with a large enough effect in the repeat runs; inconclusive = weak or mixed curves; inactive = no such curve, though single readings can be large; an effect the other way counts as inactive or inconclusive.

Columns and labels:
[1] = qHTS assay to identify small molecule that activate the aryl hydrocarbon receptor (AhR) signaling pathway - cell viability counter screen (AID 743086);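 note: HepG2 liver cells carrying the AhR DRE luciferase reporter; series mostly up to about 70 µM; nearly all actives have a fitted effect of over 45% in size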
Outline: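 Cytotoxicity counter screen: CellTiter-Fluor signal (30 min, 37 C) in 4000 HepG2 cells/well carrying the DRE-luciferase reporter, following 24 h compound exposure at 37 C.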

[2] = qHTS assay to identify small molecule antagonists of the peroxisome proliferator-activated receptor gamma (PPARg) signaling pathway - cell viability counter screen (AID 743194); conditions: Potency: co-treated with 50 nM rosiglitazone unless noted; note: nearly all actives have a fitted effect of over 55% in size
Outline: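 Viability was measured as CellTiter-Glo luminescence in GeneBLAzer PPARg UAS-bla HEK293H cells. These cells had been exposed 17 h at 37 C to compounds together with rosiglitazone at 50 nM final, with the beta-lactamase readout taken in the same wells.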

[3] = qHTS assay for small molecule agonists of the antioxidant response element (ARE) signaling pathway (AID 743202; active = well fitted activation curve with a large enough effect in the signal ratio in the repeat runs, not every such curve was filed as active; the % refers to the signal ratio)
Outline: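 Quantitative high-throughput format in HepG2 cells bearing an integrated ARE-beta-lactamase reporter. Compound exposure lasted 16 h at 37 C, and fluorescence was read 2 h after adding LiveBLAzer B/G substrate at room temperature.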

[4] = qHTS assay for small molecule agonists of the antioxidant response element (ARE) signaling pathway - cell viability counter screen (AID 743203; calls by dose curve; note: nearly all actives have a fitted effect of over 55% in size)
Outline: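 Cells (ARE-bla HepG2, 2,000/well) receive DMSO-dissolved compounds after a 5 hrs rest. Plates incubate 16 hrs at 37C/5% CO2. CellTiter-Glo luminescence is then recorded after 30 min at room temperature.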

[5] = qHTS assay for small molecule activators of the heat shock response signaling pathway - cell viability counter screen (AID 743209); note: nearly all actives have a fitted effect of over 50% in size
Outline: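 Quantitative HTS format, Tox21 10K library. HeLa cells carrying an HSE-driven beta-lactamase reporter were treated 5 h at 37 C, then assessed for viability by CellTiter-Glo luminescence.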

[6] = qHTS assay for small molecule activators of the heat shock response signaling pathway (AID 743210; active = well fitted activation curve with a large enough effect in the signal ratio in the repeat runs, with a control signal flat, not every such curve was filed as active; the % refers to the signal ratio;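 note: HeLa cells with beta-lactamase reporter driven by heat shock elements; series mostly up to about 63 µM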)
Outline: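 HeLa HSE-bla cells, overnight plating; cpd in DMSO 5 h, 37 C; LiveBLAzer B/G FRET substrate 2.5 h RT; fluorescence intensity read.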

[7] = qHTS assay to identify small molecule agonists of the peroxisome proliferator-activated receptor delta (PPARd) signaling pathway - cell viability counter screen (AID 743211); note: nearly all actives have a fitted effect of over 55% in size
Outline: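 Luminescent ATP viability assay (CellTiter-Glo, 30 min RT) in UAS-bla HEK293H cells carrying the PPAR delta reporter construct, 3000 cells/well, after a 17 h compound treatment at 37 C.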

[8] = target: Peroxisome proliferator-activated receptor delta (Homo sapiens) (UniProt Q03181); experiment: qHTS assay to identify small molecule agonists of the peroxisome proliferator-activated receptor delta (PPARd) signaling pathway (AID 743212; calls by dose curve)
Sequence of Peroxisome proliferator-activated receptor delta (Homo sapiens) (Q03181 whole entry, looked up): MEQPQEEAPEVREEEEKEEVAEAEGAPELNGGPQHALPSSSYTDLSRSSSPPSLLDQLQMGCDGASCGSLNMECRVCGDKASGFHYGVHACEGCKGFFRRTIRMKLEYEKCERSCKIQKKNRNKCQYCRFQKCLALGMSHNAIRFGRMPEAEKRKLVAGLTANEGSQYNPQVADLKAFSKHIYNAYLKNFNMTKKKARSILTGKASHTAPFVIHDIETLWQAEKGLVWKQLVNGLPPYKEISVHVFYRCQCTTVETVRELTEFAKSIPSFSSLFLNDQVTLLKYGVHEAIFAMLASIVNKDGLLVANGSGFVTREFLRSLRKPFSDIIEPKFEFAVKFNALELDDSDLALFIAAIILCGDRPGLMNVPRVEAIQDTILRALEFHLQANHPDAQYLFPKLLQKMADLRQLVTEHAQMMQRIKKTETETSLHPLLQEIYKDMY
Outline: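 HEK293H PPARd-bla cells; 5 h preincubation 37 C/5% CO2; compound (DMSO) 37 C; LiveBLAzer B/G FRET substrate 2 h RT; fluorescence intensity.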

[9] = qHTS assay to identify small molecule antagonists of the peroxisome proliferator-activated receptor delta (PPARd) signaling pathway - cell viability counter screen (AID 743213); note: nearly all actives have a fitted effect of over 50% in size
Outline: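 HEK293H cells with the PPARd UAS-bla reporter, co-treated 17 h at 37 C with compounds and L165041 (300 nM final), were lysed with CellTiter-Glo. Luminescence indicated viable cell content.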

[10] = target: Peroxisome proliferator-activated receptor delta (Homo sapiens) (UniProt Q03181); experiment: qHTS assay to identify small molecule antagonists of the peroxisome proliferator-activated receptor delta (PPARd) signaling pathway (AID 743215; active = well fitted inhibition curve with a large enough effect in the signal ratio in the repeat runs, not every such curve was filed as active; the % refers to the signal ratio;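 note: cells stimulated with agonist L165041 at 300 nM final during compound exposure; series mostly up to about 62 µM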)
Outline: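 Antagonist-mode beta-lactamase reporter screen: HEK293H cells with UAS-bla under PPARd control, stimulated by 300 nM L165041 (final) alongside test compound for 17 h at 37 C, then FRET fluorescence after 2 h substrate incubation.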

[11] = qHTS assay to identify small molecule agonists of the farnesoid-X-receptor (FXR) signaling pathway - cell viability counter screen (AID 743218); note: nearly all actives have a fitted effect of over 45% in size
Outline: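 In GeneBLAzer FXR-UAS-bla HEK 293T cells, compounds act for 16 h at 37 C. Cell viability is then scored in the reporter wells by CellTiter-Glo, 30 min at RT, luminescence.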

[12] = qHTS assay to identify small molecule antagonists of the farnesoid-X-receptor (FXR) signaling pathway - cell viability counter screen (AID 743221; active = well fitted cell-killing curve with a large enough effect in the repeat runs, not every such curve was filed as active; note: nearly all actives have a fitted effect of over 50% in size)
Outline: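 In GeneBLAzer FXR-UAS-bla HEK 293T cells stimulated with 50 uM chenodeoxycholic acid (final), compounds acted for 16 h at 37 C. Viability was assessed afterwards by CellTiter-Glo luminescence.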

[13] = target: Vitamin D3 receptor (Homo sapiens) (UniProt P11473); experiment: qHTS assay to identify small molecule agonists of the vitamin D receptor (VDR) signaling pathway (AID 743222; calls by dose curve)
Sequence of Vitamin D3 receptor (Homo sapiens) (P11473 whole entry, looked up): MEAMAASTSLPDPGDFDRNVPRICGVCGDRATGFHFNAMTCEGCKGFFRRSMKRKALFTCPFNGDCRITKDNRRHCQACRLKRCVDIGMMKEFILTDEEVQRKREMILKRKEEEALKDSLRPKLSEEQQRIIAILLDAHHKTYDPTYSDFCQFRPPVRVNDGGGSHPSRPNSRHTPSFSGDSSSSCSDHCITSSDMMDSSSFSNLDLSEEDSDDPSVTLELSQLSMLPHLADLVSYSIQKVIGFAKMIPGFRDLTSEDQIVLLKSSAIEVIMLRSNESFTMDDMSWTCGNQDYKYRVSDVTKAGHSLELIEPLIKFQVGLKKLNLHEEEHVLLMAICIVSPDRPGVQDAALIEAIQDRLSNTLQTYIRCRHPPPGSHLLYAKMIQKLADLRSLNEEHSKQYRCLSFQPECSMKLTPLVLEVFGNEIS
Outline: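 Agonist activity measured in VDR-bla reporter cells. Exposure 16 h, 37C, 5% CO2; detection by B/G FRET substrate, 2 h RT.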

[14] = target: Vitamin D3 receptor (Homo sapiens) (UniProt P11473); experiment: qHTS assay to identify small molecule antagonists of the vitamin D receptor (VDR) signaling pathway (AID 743223; active = well fitted inhibition curve with a large enough effect in the signal ratio in the repeat runs, not every such curve was filed as active; the % refers to the signal ratio)
Outline: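 Agonist 1alpha,25-dihydroxyvitamin D3 (3 nM in well) was added with each compound to VDR-bla cells preincubated 4 h. Cells stood 16 h at 37C, then FRET substrate 2 h at room temperature; fluorescence intensity recorded.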

[15] = qHTS assay to identify small molecule agonists of the vitamin D receptor (VDR) signaling pathway - cell viability counter screen (AID 743224); note: series mostly up to about 63 µM; nearly all actives have a fitted effect of over 50% in size
Outline: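 VDR-bla cell line, quantitative HTS format; 16 h compound incubation (37C, 5% CO2); ATP-based CellTiter-Glo luminescence measured in the reporter assay wells.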

[16] = target: Peroxisome proliferator-activated receptor gamma (Homo sapiens) (UniProt P37231); experiment: qHTS assay to identify small molecule agonists of the peroxisome proliferator-activated receptor gamma (PPARg) signaling pathway (AID 743094; active = well fitted activation curve with a large enough effect in the signal ratio in the repeat runs, not every such curve was filed as active; the % refers to the signal ratio)
Sequence of Peroxisome proliferator-activated receptor gamma (Homo sapiens) (P37231 whole entry, looked up): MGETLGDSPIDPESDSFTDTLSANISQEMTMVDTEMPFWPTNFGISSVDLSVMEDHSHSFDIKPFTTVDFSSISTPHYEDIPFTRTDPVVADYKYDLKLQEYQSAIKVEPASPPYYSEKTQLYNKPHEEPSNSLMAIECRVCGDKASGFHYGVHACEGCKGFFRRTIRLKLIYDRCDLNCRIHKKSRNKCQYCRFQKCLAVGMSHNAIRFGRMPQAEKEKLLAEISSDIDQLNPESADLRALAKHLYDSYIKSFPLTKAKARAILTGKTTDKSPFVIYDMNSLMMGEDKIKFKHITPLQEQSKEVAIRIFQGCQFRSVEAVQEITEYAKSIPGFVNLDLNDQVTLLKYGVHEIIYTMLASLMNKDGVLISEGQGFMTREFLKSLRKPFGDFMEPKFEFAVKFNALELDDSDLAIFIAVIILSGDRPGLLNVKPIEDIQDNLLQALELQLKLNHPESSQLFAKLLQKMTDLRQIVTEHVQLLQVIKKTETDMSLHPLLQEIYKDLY
Outline: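 Stably transfected HEK293H cells (GeneBLAzer PPARg UAS-bla) were incubated with test substances for 17 h at 37C after a 5 h pre-incubation; beta-lactamase activity was then detected by FRET substrate fluorescence.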

[17] = target: Peroxisome proliferator-activated receptor gamma (Homo sapiens) (UniProt P37231); experiment: qHTS assay to identify small molecule antagonists of the peroxisome proliferator-activated receptor gamma (PPARg) signaling pathway (AID 743191; calls by dose curve; note: series mostly up to about 63 µM; nearly all actives have a fitted effect of over 30% in size)
Outline: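 Beta-lactamase reporter under UAS control in HEK293H PPARg-bla cells; compound treatment 17 h at 37C. Read-out: fluorescence intensity after 1 h room-temperature incubation with LiveBLAzer B/G FRET substrate.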

[18] = target: Bile acid receptor (Homo sapiens) (UniProt Q96RI1); experiment: qHTS assay to identify small molecule agonists of the farnesoid-X-receptor (FXR) signaling pathway (AID 743220; active = well fitted activation curve with a large enough effect in the signal ratio in the repeat runs, not every such curve was filed as active; the % refers to the signal ratio)
Sequence of Bile acid receptor (Homo sapiens) (Q96RI1 whole entry, looked up): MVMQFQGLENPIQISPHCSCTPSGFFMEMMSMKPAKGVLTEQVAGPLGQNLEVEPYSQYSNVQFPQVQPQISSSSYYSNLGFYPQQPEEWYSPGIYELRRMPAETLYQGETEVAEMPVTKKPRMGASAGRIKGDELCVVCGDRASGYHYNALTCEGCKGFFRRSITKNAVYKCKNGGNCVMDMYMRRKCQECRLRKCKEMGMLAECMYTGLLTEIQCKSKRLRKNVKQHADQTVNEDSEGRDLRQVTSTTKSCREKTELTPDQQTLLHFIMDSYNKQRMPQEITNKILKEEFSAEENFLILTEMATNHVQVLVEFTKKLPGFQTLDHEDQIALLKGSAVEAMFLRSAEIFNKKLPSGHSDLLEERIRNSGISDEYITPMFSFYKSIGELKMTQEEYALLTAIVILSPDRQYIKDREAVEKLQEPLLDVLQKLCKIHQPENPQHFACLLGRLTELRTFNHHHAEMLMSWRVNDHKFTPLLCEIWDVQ
Outline: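 Beta-lactamase reporter under UAS control in GeneBLAzer FXR HEK 293T cells (5000/well) measured with LiveBLAzer FRET substrate after 2 h at room temperature. Compound exposure lasted 16 h at 37C.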

[19] = target: Bile acid receptor (Homo sapiens) (UniProt Q96RI1); experiment: qHTS assay to identify small molecule antagonists of the farnesoid-X-receptor (FXR) signaling pathway (AID 743217; active = well fitted inhibition curve with a large enough effect in the signal ratio in the repeat runs, not every such curve was filed as active; the % refers to the signal ratio)
Outline: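 Beta-lactamase reporter under UAS control in HEK 293T cells; compound exposure 16 h at 37 °C in the presence of chenodeoxycholic acid (50 uM final); signal from B/G FRET substrate after 2 h at room temperature.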
% is set by controls: 0 for no effect and ±100 for the full control effect.

Clc1c(Cl)c(Cl)c(Cl)c(Cl)c1Cl
inactive: viability change, negative = cytotoxic [1] 3.05% [at 8.47 µM] | activity change, negative = cytotoxicity [2] -5.6% [at 5.95 µM, co-treated with 50 nM rosiglitazone] | activation [3] -2.23% [at 8.36 µM] | viability change, negative = cytotoxic [4] 3.6% [at 8.36 µM] | activity change, negative = cytotoxicity [5] -0.0057% [at 5.95 µM] | activation [6] -2.21% [at 5.95 µM] | activity change, negative = cytotoxicity [7] 0.119% [at 5.95 µM] | activation [8] -6.6% [at 5.95 µM] | viability change, negative = cytotoxic [9] 0.753% [at 6.26 µM] | ratio activity, negative = inhibition [10] -0.823% [at 6.26 µM] | viability change, negative = cytotoxic [11] 24.1% [at 5.95 µM] | activity change, negative = cytotoxicity [12] 10.7% [at 5.95 µM] | activation [13] -0.148% [at 6.01 µM] | activity change, negative = inhibition [14] 0.227% [at 6.95 µM] | activity change, negative = cytotoxicity [15] 2.99% [at 5.95 µM]

c1ccc2c(c1)cc1ccc3cccc4ccc2c1c34
inactive: Potency [2] | Potency [4] | Potency [5] | Potency [7] | Potency [11] | Potency [12] | Potency [15]

O=C(NC(=O)c1ccccc1Cl)Nc1ccc(OC(F)(F)F)cc1
inactive: Potency [16] | Potency [17] | Potency [2] | Potency [4] | Potency [6] | Potency [7] | Potency [8] | Potency [9] | Potency [10] | Potency [11] | Potency [18] | Potency [12] | Potency [13] | Potency [14] | Potency [15]

CCC1COC(Cn2cncn2)(c2ccc(Cl)cc2Cl)O1 (stereo unspecified)
inactive: Potency [16] | Potency [17] | Potency [2] | Potency [4] | Potency [5] | Potency [6] | Potency [7] | Potency [8] | Potency [9] | Potency [10] | Potency [11] | Potency [12] | Potency [13] | Potency [14] | Potency [15]

O=C(Nc1ccc(F)cc1F)c1cccnc1Oc1cccc(C(F)(F)F)c1
inactive: Potency [1] | Potency [16] | Potency [2] | Potency [4] | Potency [5] | Potency [7] | Potency [8] | Potency [9] | Potency [10] | Potency [11] | Potency [18] | Potency [12] | Potency [13] | Potency [14] | Potency [15]

CC(Cc1ccccc1)N(C)Cc1ccco1 (stereo unspecified)
inactive: Potency [17] | Potency [2] | Potency [3] | Potency [4] | Potency [5] | Potency [8] | Potency [9] | Potency [10] | Potency [19] | Potency [11] | Potency [18] | Potency [12] | Potency [13] | Potency [14] | Potency [15]

Nc1cc(Cl)ccc1Cl
inactive: Potency [1] | Potency [2] | Potency [3] | Potency [4] | Potency [5] | Potency [6] | Potency [7] | Potency [8] | Potency [9] | Potency [10] | Potency [11] | Potency [12] | Potency [15]

O=c1[nH]c2cc(Cl)ccc2n1C1CCNCC1
inactive: Potency [17] | Potency [2] | Potency [4] | Potency [5] | Potency [6] | Potency [7] | Potency [8] | Potency [9] | Potency [10] | Potency [19] | Potency [11] | Potency [18] | Potency [12] | Potency [13] | Potency [14] | Potency [15]
